Data as given in PubChem BioAssay AID1003 (National Center for Advancing Translational Sciences (NCATS), 2008).
Activity calls are given as the source filed them.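 How the source made its calls: active means compounds that block the bacterial enzyme AmpC beta-lactamase with detergent present and have a measured Ki; inactive means the rest.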

target: Beta-lactamase (Escherichia coli (strain K12)) (UniProt P00811); test: Confirmation Cuvette-Based Assay for Inhibitors of AmpC Beta-Lactamase (assay with detergent); settings: purified AmpC, nitrocefin hydrolysis absorbance, 0.01% Triton
Protocol: NIH Molecular Libraries Screening Centers Network [MLSCN] NIH Chemical Genomics Center [NCGC] MLSCN Grant: MH079825-01 Assay Provider: Shoichet, Brian K. This aggregation profiling approach exploits the sensitivity of aggregate formation to detergent. Inhibition of b-lactamase is measured in the presence and absence of 0.01% Triton X-100 (Feng 2007). This particular assay is a confirmation of previous qHTS (Inglese, 2006), Pubchem AID 584, assay with presence of 0.01% Triton X-100. For a related assay without detergent, see AID 585. Compounds that inhibit only in the absence of detergent are considered likely promiscuous aggregators. This confirmation assay is a cuvette-based screen of an oxadiazole carbamate series which is an expansion around docking hit Pubchem SID 4244870.
Reactions were performed in methylacrylate cuvettes in 1 mL of reaction volume. The beta-lactamase assay contained 1 nM AmpC beta-lactamase, 200 uM Nitrocefin and varying amounts of Triton X-100 (either 0.00002% or 0.1%). Compound and enzyme were incubated for 5 minutes before the reaction was initiated by addition of substrate. Nitrocefin hydrolysis was monitored as an increase in absorption at 482 nm on an Agilent 8453 UV-visible spectrophotometer at room temperature.

Sequence of Beta-lactamase (Escherichia coli (strain K12)) (P00811 whole entry, looked up): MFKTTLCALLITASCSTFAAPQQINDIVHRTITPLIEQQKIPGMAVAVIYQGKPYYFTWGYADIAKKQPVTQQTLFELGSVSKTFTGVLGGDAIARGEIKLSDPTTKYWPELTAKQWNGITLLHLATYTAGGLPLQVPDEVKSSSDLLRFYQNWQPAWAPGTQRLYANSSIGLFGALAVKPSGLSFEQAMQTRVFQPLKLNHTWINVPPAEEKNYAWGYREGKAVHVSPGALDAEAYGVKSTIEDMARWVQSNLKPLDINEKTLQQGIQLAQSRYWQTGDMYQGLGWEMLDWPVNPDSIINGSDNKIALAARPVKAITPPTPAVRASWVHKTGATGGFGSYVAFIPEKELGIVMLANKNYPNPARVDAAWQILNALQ

Ki, active:
Cn1cc(C[C@H](C(=O)O)N2C(=O)c3ccc(C(=O)O)cc3C2=O)c2ccccc21 17 µM
O=C(O)c1ccc2c(c1)C(=O)N([C@H](Cc1ccc3ccccc3c1)C(=O)O)C2=O 14 µM
Cc1ccc(C[C@H](C(=O)O)N2C(=O)c3ccc(C(=O)O)cc3C2=O)c(C)c1 17 µM
O=C(O)c1ccc2c(c1)C(=O)N([C@H](Cc1c3ccccc3cc3ccccc13)C(=O)O)C2=O 12 µM
O=C(O)c1ccc2c(c1)C(=O)N([C@H](Cc1c[nH]c3ccccc13)C(=O)O)C2=O 17 µM
O=C(O)c1ccc2c(c1)C(=O)N([C@H](Cc1ccc(-c3ccccc3)cc1)C(=O)O)C2=O 15 µM
O=C(O)c1ccc2c(c1)C(=O)N([C@H](Cc1cccc3ccccc13)C(=O)O)C2=O 5 µM
CC(C)(C)c1ccc(C[C@H](C(=O)O)N2C(=O)c3ccc(C(=O)O)cc3C2=O)cc1 11 µM
